Results filed as inconclusive are left out. The source made the active and inactive calls.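 How the source made its calls, unless noted: active means normalized viability below 100% at a tested concentration; inactive means the rest.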
Columns and labels:
[1] = drug combination growth inhibition, ovarian cancer – cell-based, oncology-focused library, rucaparib conditional, profiling panel (AID 1508598); conditions: patient-derived ovarian cancer cells, CellTiter-Glo viability, 144 h, stronger effect = lower value
[2] = growth inhibition, single agent or in combination, cell-based, chromothripsis tumors, cisplatin or BGB combos (AID 1671449; in the data active means inhibition above about 80%;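 further: cells exposed for 96 hours; 0% = vehicle DMSO and 100% = killing by high DMSO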); conditions: LFS_MB_P medulloblastoma cells
[3] = growth inhibition, single agent and combos, cell-based, chromothripsis tumors, cisplatin or BGB combos (AID 1671450; in the data active means inhibition above about 80%;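 further: cells exposed to compound for four days; 0% = vehicle DMSO and 100% = cell killing by high DMSO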); conditions: HDN33 neuroblastoma cells, stronger effect = higher value
[4] = growth inhibition, single agents and combos, ICB984, cell-based, cisplatin or BGB combos, synergistic combos for chromothripsis tumors (AID 1671451; call rule not given here;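 further: cells exposed for 96 hours before readout; 0% = vehicle DMSO and 100% = killing by high DMSO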); conditions: ICB984 medulloblastoma cells, drug combinations, stronger effect = higher value
[5] = growth inhibition, single agents and combos, HTB85, cell-based, BGB or cisplatin IC20 combos, synergistic combos for chromothripsis tumors (AID 1671453; in the data active means inhibition above about 80%;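 further: cells exposed for 96 hours before readout; 0% = vehicle DMSO and 100% = high DMSO killing control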); conditions: HTB85 osteosarcoma cells, drug combinations, stronger effect = higher value
[6] = growth inhibition, MDA-MB-436, cell-based, BGB or cisplatin combos, synergistic combos for chromothripsis tumors (AID 1671458; call rule not given here;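 further: cells exposed for 96 hours; 0% = vehicle DMSO and 100% = killing by high DMSO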); conditions: MDA-MB-436 breast carcinoma growth inhibition, drug combinations, stronger effect = higher value
[7] = BT084 cell growth, single and combined drugs, ICGC_MB145, cisplatin and BGB IC40 combos (AID 1671461; in the data active means inhibition above about 80%;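 further: cells exposed to drugs for 96 hours; 0% = vehicle DMSO and 100% = high DMSO full killing control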); conditions: BT084 medulloblastoma cells, drug combinations, stronger effect = higher value
[8] = RCMB18 cell growth, single agent and combined, cisplatin and BGB IC40 combos (AID 1671462; in the data active means inhibition above about 80%;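 further: cells exposed to compound for four days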); conditions: RCMB18 medulloblastoma cells, stronger effect = higher value
[9] = viability loss in pontine glioma line – cell-based, SU-DIPG-XVII, MIPE5.0, CellTiter-Glo, qHTS, dose response (AID 1347060; cut-off not given, nearly all actives have AC50 up to about 26 µM;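 further: cells exposed to compound for 48 hours before viability readout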); conditions: CellTiter-Glo ATP luminescence
[10] = viability loss in pontine glioma line – cell-based, SU-DIPG-XIII, MIPE4.0, CellTiter-Glo, qHTS, dose response (AID 1347061; cut-off not given, nearly all actives have AC50 up to about 37 µM;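 further: cells exposed to compound for 48 hours before readout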); conditions: CellTiter-Glo ATP luminescence
[11] = viability loss in pontine glioma line – cell-based, JHH-DIPG-1, MIPE4.0, CellTiter-Glo, qHTS, dose response (AID 1347062; cut-off not given, nearly all actives have AC50 up to about 27 µM;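 further: cells exposed to compound for two days before readout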); conditions: JHH-DIPG-1 viability, CellTiter-Glo ATP luminescence
[12] = viability loss in pontine glioma line – cell-based, SU-DIPG-IV, MIPE4.0, CellTiter-Glo, qHTS, dose response (AID 1347063; cut-off not given, nearly all actives have AC50 up to about 30 µM;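 further: compound exposure lasted 48 hours before the viability readout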); conditions: CellTiter-Glo ATP luminescence
[13] = viability loss in pontine glioma line – cell-based, SU-DIPG-XIII, MIPE5.0, CellTiter-Glo, qHTS, dose response (AID 1347064; cut-off not given, nearly all actives have AC50 up to about 23 µM;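 further: cells exposed to compound for 48 hours before the viability read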); conditions: CellTiter-Glo ATP luminescence
[14] = viability loss in pontine glioma line – cell-based, SU-DIPG-XXV, MIPE5.0, CellTiter-Glo, qHTS, dose response (AID 1347065; cut-off not given, nearly all actives have AC50 up to about 26 µM;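 further: cells exposed to compound for 48 hours before ATP readout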); conditions: CellTiter-Glo ATP luminescence
[15] = growth inhibition of DIPG cells – cell-based, MIPE4.0 library, CellTiter-Glo luminescence, qHTS (AID 1347066; cut-off not given, nearly all actives have AC50 up to about 30 µM;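 further: cells exposed to compound for 48 hours before readout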); conditions: SU-DIPG-VI viability, CellTiter-Glo ATP luminescence
[16] = JHH-DIPG-1 glioma cell viability, MIPE5.0 library, CellTiter-Glo luminescence, qHTS (AID 1347067; cut-off not given, nearly all actives have AC50 up to about 26 µM;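 further: cells exposed to compound for 48 hours before readout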); conditions: JHH-DIPG-1 glioma viability, CellTiter-Glo ATP luminescence
[17] = growth inhibition of DIPG cells – cell-based, MIPE5.0 library, qHTS (AID 1347068; cut-off not given, nearly all actives have IC50 up to about 30 µM;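 further: cells exposed to compound for 48 hours before viability readout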); conditions: SU-DIPG-XXV viability
[18] = at 0.0195 µM, OCI-C5x cells, with rucaparib 10 µM, 100% = cells with rucaparib alone
[19] = at 0.0195 µM, OCI-C5x cells, without rucaparib
[20] = at 0.0195 µM, OCI-P5x cells, with rucaparib 20 µM, 100% = cells with rucaparib alone
[21] = at 0.0195 µM, OCI-P5x cells, without rucaparib
[22] = at 0.0781 µM, OCI-C5x cells, with rucaparib 10 µM, 100% = cells with rucaparib alone
[23] = at 0.0781 µM, OCI-C5x cells, without rucaparib
[24] = at 0.0781 µM, OCI-P5x cells, with rucaparib 20 µM, 100% = cells with rucaparib alone
[25] = at 0.0781 µM, OCI-P5x cells, without rucaparib
[26] = at 0.313 µM, OCI-C5x cells, with rucaparib 10 µM, 100% = cells with rucaparib alone
[27] = at 0.313 µM, OCI-C5x cells, without rucaparib
[28] = at 0.313 µM, OCI-P5x cells, with rucaparib 20 µM, 100% = cells with rucaparib alone
[29] = at 0.313 µM, OCI-P5x cells, without rucaparib
[30] = at 1.25 µM, OCI-C5x cells, with rucaparib 10 µM, 100% = cells with rucaparib alone
[31] = at 1.25 µM, OCI-C5x cells, without rucaparib
[32] = at 1.25 µM, OCI-P5x cells, with rucaparib 20 µM, 100% = cells with rucaparib alone
[33] = at 1.25 µM, OCI-P5x cells, without rucaparib
[34] = at 5 µM, OCI-C5x cells, with rucaparib 10 µM, 100% = cells with rucaparib alone
[35] = at 5 µM, OCI-C5x cells, without rucaparib
[36] = at 5 µM, OCI-P5x cells, with rucaparib 20 µM, 100% = cells with rucaparib alone
[37] = at 5 µM, OCI-P5x cells, without rucaparib

## O=c1cc(N2CCOCC2)oc2c(-c3cccc4c3sc3ccccc34)cccc12
[1]; [18]
  viability: 98.9% (active)
[1]; [19]
  viability: 103% (inactive)
[1]; [20]
  viability: 107% (inactive)
[1]; [21]
  viability: 92.1% (active)
[1]; [22]
  viability: 108% (inactive)
[1]; [23]
  viability: 98% (active)
[1]; [24]
  viability: 98.6% (active)
[1]; [25]
  viability: 90.1% (active)
[1]; [26]
  viability: 97% (active)
[1]; [27]
  viability: 99% (active)
[1]; [28]
  viability: 99.1% (active)
[1]; [29]
  viability: 91.6% (active)
[1]; [30]
  viability: 101% (inactive)
[1]; [31]
  viability: 108% (inactive)
[1]; [32]
  viability: 95.4% (active)
[1]; [33]
  viability: 85.4% (active)
[1]; [34]
  viability: 66.1% (active)
[1]; [35]
  viability: 89.5% (active)
[1]; [36]
  viability: 49.8% (active)
[1]; [37]
  viability: 78.7% (active)
[2]; at 0.5 µM, stronger effect = higher value
  inhibition: -9.52% (inactive)
[2]; measured here: combination with BGB IC20, at 0.005 µM
  inhibition: -35.2%
[2]; measured here: combination with BGB IC40, at 0.005 µM
  inhibition: -73.8%
[2]; measured here: combination with BGB IC40, at 0.05 µM
  inhibition: -46%
[2]; measured here: combination with cisplatin, at 0.5 µM, stronger effect = higher value
  inhibition: -30%
[2]; measured here: combination with cisplatin, at 5 µM, stronger effect = higher value
  inhibition: -29.6%
[3]; BGB combo, at 5 µM
  inhibition: -83.5%
[3]; at 0.5 µM
  inhibition: -25.6% (inactive)
[3]; cisplatin combo, at 5 µM
  inhibition: -52%
[3]; measured here: with BGB IC20 combination, at 0.5 µM
  inhibition: -33.3%
[3]; measured here: with cisplatin IC20 combination, at 0.5 µM
  inhibition: -8.96%
[3]; single agent, at 5 µM
  inhibition: -28.3%
[4]; BGB IC20 combo, at 0.005 µM
  inhibition: -21.3%
[4]; BGB IC40 combo, at 0.005 µM
  inhibition: -19.1%
[4]; BGB IC40 combo, at 0.05 µM
  inhibition: -12.3%
[4]; at 0.5 µM
  inhibition: -40.4% (inactive)
[4]; cisplatin combo, at 0.05 µM
  inhibition: -18%
[4]; cisplatin combo, at 0.5 µM
  inhibition: -48.2%
[4]; cisplatin combo, at 5 µM
  inhibition: -17.2%
[4]; measured here: 5 uM single agent, at 5 µM
  inhibition: -2.07%
[5]; at 0.5 µM
  inhibition: -12.3% (inactive)
[5]; measured here: with BGB IC20, at 0.5 µM
  inhibition: 1.92%
[5]; measured here: with BGB IC20, at 5 µM
  inhibition: -7.86%
[5]; measured here: with cisplatin IC20, at 0.5 µM
  inhibition: -21.1%
[5]; measured here: with cisplatin IC20, at 5 µM
  inhibition: -6.63%
[5]; single agent, at 5 µM
  inhibition: 12.4%
[6]; at 0.5 µM
  inhibition: -3.85% (inactive)
[6]; measured here: BGB combination, at 0.5 µM
  inhibition: 6.02%
[6]; measured here: BGB combination, at 5 µM
  inhibition: 9.28%
[6]; measured here: cisplatin combination, at 0.5 µM
  inhibition: -13%
[6]; measured here: cisplatin combination, at 5 µM
  inhibition: 5.38%
[7]; at 0.5 µM
  inhibition: -28.7% (inactive)
[7]; cisplatin combination, at 0.5 µM
  inhibition: -22.9%
[7]; cisplatin combination, at 5 µM
  inhibition: -216%
[7]; measured here: BGB IC40 combination 0.05 uM, at 0.05 µM
  inhibition: -22.7%
[7]; single agent, at 5 µM
  inhibition: -20.5%
[8]; at 0.5 µM
  inhibition: -29.6% (inactive)
[8]; cisplatin combo, at 5 µM
  inhibition: -34.8%
[8]; measured here: BGB IC40 combination, at 0.05 µM
  inhibition: -8.83%
[8]; measured here: combination with cisplatin, at 0.5 µM
  inhibition: -51.5%
[8]; single agent, at 5 µM
  inhibition: 0.048%

## Cc1nc(Nc2n[nH]c3c2CN(C(=O)N[C@H](CN(C)C)c2ccccc2)C3(C)C)c2sccc2n1
[9]
  AC50: 3.72 µM (active)
[10]
  AC50: 10.5 µM (active)
[11]
  AC50: 2.09 µM (active)
[12]
  AC50: 2.96 µM (active)
[13]
  AC50: 1.18 µM (active)
[14]
  AC50: 2.09 µM (active)
[15]
  AC50: 8.33 µM (active)
[16]
  AC50: 2.95 µM (active)
[17]
  IC50: 4.17 µM (active)
[1]; at 0.000305 µM, OCI-C5x cells, with rucaparib 10 µM, 100% = cells with rucaparib alone
  viability: 107% (inactive)
[1]; at 0.000305 µM, OCI-C5x cells, without rucaparib
  viability: 125% (inactive)
[1]; at 0.000305 µM, OCI-P5x cells, with rucaparib 20 µM, 100% = cells with rucaparib alone
  viability: 108% (inactive)
[1]; at 0.000305 µM, OCI-P5x cells, without rucaparib
  viability: 104% (inactive)
[1]; at 0.00122 µM, OCI-C5x cells, with rucaparib 10 µM, 100% = cells with rucaparib alone
  viability: 112% (inactive)
[1]; at 0.00122 µM, OCI-C5x cells, without rucaparib
  viability: 126% (inactive)
[1]; at 0.00122 µM, OCI-P5x cells, with rucaparib 20 µM, 100% = cells with rucaparib alone
  viability: 102% (inactive)
[1]; at 0.00122 µM, OCI-P5x cells, without rucaparib
  viability: 108% (inactive)
[1]; at 0.00488 µM, OCI-C5x cells, with rucaparib 10 µM, 100% = cells with rucaparib alone
  viability: 106% (inactive)
[1]; at 0.00488 µM, OCI-C5x cells, without rucaparib
  viability: 106% (inactive)
[1]; at 0.00488 µM, OCI-P5x cells, with rucaparib 20 µM, 100% = cells with rucaparib alone
  viability: 85.5% (active)
[1]; at 0.00488 µM, OCI-P5x cells, without rucaparib
  viability: 84.6% (active)
[1]; [18]
  viability: 107% (inactive)
[1]; [19]
  viability: 66.6% (active)
[1]; [20]
  viability: 68.4% (active)
[1]; [21]
  viability: 66.2% (active)
[1]; [22]
  viability: 90.6% (active)
[1]; [23]
  viability: 73.2% (active)
[1]; [24]
  viability: 59.9% (active)
[1]; [25]
  viability: 60.2% (active)
[1]; [26]
  viability: 101% (inactive)
[1]; [27]
  viability: 88% (active)
[1]; [28]
  viability: 44.2% (active)
[1]; [29]
  viability: 48.5% (active)
[1]; [30]
  viability: 85.2% (active)
[1]; [31]
  viability: 95.2% (active)
[1]; [32]
  viability: 24.7% (active)
[1]; [33]
  viability: 39.9% (active)
[1]; [34]
  viability: 8.03% (active)
[1]; [35]
  viability: 10.2% (active)
[1]; [36]
  viability: 8.49% (active)
[1]; [37]
  viability: 4.16% (active)

— PubChem BioAssay
